# Assay results: PubChem BioAssay (NCATS)
# Records with an inconclusive call do not appear. A call without a number means that no potency is given here. Activity calls are given as the source filed them. Unless noted, calls follow the shape of the dose curve; as a rule, active = well fitted curve in the direction sought with a large enough effect; inconclusive = small, poorly fitted or top-dose-only effect, or another doubt; inactive = no such curve, though single readings can be large; an effect the other way counts as inactive or inconclusive. Peptide text beside a SMILES is read from it. * marks the point of attachment. Octanoyl = CCCCCCCC(=O)*
# What was measured:
# [1] = G06 Cancer Cell Toxicity qHTS against the NCATS CANVASS Library (AID 1347368); also: nearly all actives have a fitted effect of over 60% in size; also: potency is read from the fitted curve at half-maximal effect
# Procedure, shortened: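 Cells were plated at 500 per well, then compounds were added over an 11-point range. After 72 hr at 37C, CellTiterGlo was added and luminescence measured as ATP content.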
# [2] = qHTS for Hypoxia signaling pathway (HIF-1) agonists against the NCATS CANVASS Library (AID 1347375); also: potency is read from the fitted curve at half-maximal effect
# Procedure, shortened: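 Cells plated and rested 5 h, compounds pinned in DMSO across 11 concentrations, incubated 17 h at 37C, loaded with CCF4-AM for 2 h, fluorescence read at 460 and 530 nm, then CellTiter-Glo luminescence measured for viability and normalization.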
# [3] = qHTS for Antimalaria activity screened against the NCATS CANVASS Library (AID 1347380); also: nearly all actives have a fitted effect of over 40% in size; also: potency is read from the fitted curve at half-maximal effect;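 as to activity change, negative = inhibition: Plasmodium falciparum strain Dd2 asexual parasites grown in red blood cells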
# Procedure, shortened: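 Compounds are titrated over 11 concentrations onto Dd2 parasite cultures (0.3% parasitemia, 2.5% hematocrit). Growth over 72 h at 37C in low oxygen is measured as SYBR Green DNA fluorescence after lysis.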
# [4] = qHTS for activators of Nrf2/ARE signaling pathway screened against the NCATS CANVASS Library (AID 1347391); also: nearly all actives have a fitted effect of over 60% in size; also: potency is read from the fitted curve at half-maximal effect
# Procedure, shortened: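 Beta-lactamase reporter signal, read as 460 and 530 nm emission under 405 nm excitation after 2 h CCF4 loading, reflected ARE activation in HepG2 cells treated 16 h with an 11-point series.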
# [5] = qHTS for inhibitors of ER calcium dysfunction: SERCaMP assay screened against the NCATS CANVASS Library (AID 1347393); also: nearly all actives have a fitted effect of over 40% in size; also: potency is read from the fitted curve at half-maximal effect;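 as to activity change, negative = inhibition: lower secreted reporter signal means inhibitor of ER calcium depletion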
# Procedure, shortened: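 SH-SY5Y GLuc-SERCaMP, 1000 cells/well, 4 h attach; cpd 16 h, 37C/5% CO2; thapsigargin (added as 6x 600 nM) 4 h; coelenterazine; luminescence. Reduced reporter release = ER Ca stabilization.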
# [6] = Redox Reaction Profiling qHTS: Assay Interference Panel against the NCATS CANVASS Library (AID 1347401); also: potency is read from the fitted curve at half-maximal effect
# Procedure, shortened: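 Fluorescence read-out (525 nm excitation, 598 nm emission) at time zero and after 15 min in the dark tracked resorufin formation. Mix: 5 uM resazurin, 200 uM DTT, HEPES pH 7.3 buffer with NaCl.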
# [7] = test system: Zika virus NS2B-NS3 protease (linked construct); experiment: 384 well plate NINDS Rhodamine confirmatory qHTS for Zika virus inhibitors (AID 1347164);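 also: fluorescence from protease cleavage of Ac-LKRR-rhodamine 110 substrate; nearly all actives have a fitted effect of over 65% in size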; also: potency is read from the fitted curve at half-maximal effect; as to activity change, negative = inhibition: top concentration of the series differs between compounds
# Procedure, shortened: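 Linked protease at a final 5 nM, 30 nM or 60 nM was preincubated ~15 min with compounds, then given 10 microM Ac-LKRR-Rhodamine 110. Fluorescence (ex 485/em 538 nm) after 25 min in the dark at room temperature.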
# [8] = Primary qHTS for small molecule stabilizers of the endoplasmic reticulum resident proteome: Secreted ER Calcium Modulated Protein (SERCaMP) assay (AID 1508630)
# Procedure, shortened: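 The SH-SY5Y reporter protocol was run at 3 concentrations up to 38.3 uM (primary) or 11 concentrations (follow-up): 16 h compound, 100 nM thapsigargin for 4 h, then extracellular luciferase luminescence.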
# [9] = HEK293 12hr Apoptosis Induction qHTS against the NCATS CANVASS Library (AID 1347361)
# Procedure, shortened: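 Read-out: Caspase-Glo 3/7 luminescence (DEVD substrate), 15 min RT. Preceded by 12 h compound exposure of HEK293, 500 cells/well, 11-pt qHTS titration; doxorubicin titration as control.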
# [10] = Vero-766 cells viability qHTS against the NCATS CANVASS Library: Counterscreen for Zika virus inhibition assay (AID 1347394); also: nearly all actives have a fitted effect of over 60% in size; also: potency is read from the fitted curve at half-maximal effect
# Procedure, shortened: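 Uninfected Vero 766 (African green monkey) cells, 1000/well, attached overnight, then exposed 72 h at 37C to compounds (11-point qHTS). Viability read by CellTiter-Glo luminescence; media-only wells served as 100% inhibition.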
# [11] = qHTS for ATAD5 Agonist screened against the NCATS CANVASS Library (AID 1347367);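 also: luciferase reporter driven by ATAD5 which rises upon DNA damage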
# Procedure, shortened: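 HEK293T cells stably carrying an ATAD5-controlled luciferase reporter (2000 cells/well) attached for 5 hr, then received compounds in an 11-point series for 16hr at 37C. Luminescence was read after a 30 min room-temperature reagent step.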
# [12] = target: Glucocorticoid receptor (Homo sapiens) (UniProt P04150); experiment: GR-GFP Redistribution (AID 450;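 active = compounds whose dose series gives a full or clear partial fitted curve of increased nuclear translocation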; also: potency is read from the fitted curve at half-maximal effect); conditions: U2OS GR-GFP nuclear translocation, laser cytometry, 2 h
# Glucocorticoid receptor (Homo sapiens), sequence (P04150 whole entry, looked up, the tested form may be a part): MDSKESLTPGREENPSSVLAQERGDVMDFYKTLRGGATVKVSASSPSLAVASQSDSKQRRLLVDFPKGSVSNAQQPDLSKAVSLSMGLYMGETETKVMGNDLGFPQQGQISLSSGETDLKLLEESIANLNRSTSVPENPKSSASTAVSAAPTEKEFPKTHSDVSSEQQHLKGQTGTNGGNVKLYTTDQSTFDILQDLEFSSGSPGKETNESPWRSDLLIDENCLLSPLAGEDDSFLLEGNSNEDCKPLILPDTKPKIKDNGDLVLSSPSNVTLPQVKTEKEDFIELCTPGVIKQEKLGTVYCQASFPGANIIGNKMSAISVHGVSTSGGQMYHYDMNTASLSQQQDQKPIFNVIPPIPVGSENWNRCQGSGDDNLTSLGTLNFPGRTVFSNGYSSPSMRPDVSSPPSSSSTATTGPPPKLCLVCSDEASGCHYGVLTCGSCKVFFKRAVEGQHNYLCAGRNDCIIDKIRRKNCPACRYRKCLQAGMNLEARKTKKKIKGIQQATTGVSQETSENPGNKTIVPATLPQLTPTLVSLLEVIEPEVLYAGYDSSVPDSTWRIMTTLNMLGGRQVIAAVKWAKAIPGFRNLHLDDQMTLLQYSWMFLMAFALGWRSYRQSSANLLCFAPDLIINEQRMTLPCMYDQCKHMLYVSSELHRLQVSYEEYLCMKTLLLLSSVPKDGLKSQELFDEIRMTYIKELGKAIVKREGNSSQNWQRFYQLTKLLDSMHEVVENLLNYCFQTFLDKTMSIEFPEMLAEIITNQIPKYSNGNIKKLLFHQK
# [13] = target: Glucocorticoid receptor (Homo sapiens) (UniProt P04150); experiment: GR-EFC Redistribution (AID 451; calls by dose curve; also: potency is read from the fitted curve at half-maximal effect); conditions: CHO-K1 GR-EFC translocation, beta-gal luminescence, 2 h
# Procedure, shortened: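 CHO-K1 cells expressing nuclear EA and GR-ED fragments of b-gal; compounds titrated up to 46 uM final, 2 h at 37 C. GR nuclear translocation read as complemented b-gal luminescence after 1 h RT detection.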
# [14] = target: Mitogen-activated protein kinase 10 (Mus musculus) (UniProt Q61831); experiment: JNK3 AlphaScreen Assay (AID 530; active = well fitted curve in either direction with a large enough effect, not every such curve was filed as active;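 also: kinase came from lysate of stimulated human HepG2 cells; signal reports phosphorylation of biotinylated GST-cJun 1-79 at Ser73 with 10 µM ATP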)
# Procedure, shortened: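 Activity was read by AlphaScreen after JNK3-containing HepG2 lysate (cytokine pre-activated) phosphorylated biotinylated GST-cJun with 10 uM ATP at room temperature. Phospho-Ser73 cJun antibody with Protein-A acceptor beads provided detection.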
# [15] = qHTS Assay for Lipid Storage Modulators (AID 1519; calls by dose curve); conditions: Drosophila S3 cells, BODIPY lipid droplet/cell ratio, laser cytometry, cells loaded with oleic acid
# Procedure, shortened: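 Cells seeded at 5,000 per well were treated with compounds over a concentration series and loaded with oleic acid (400 uM, as added). Lipid droplet fluorescence (488 nm excitation, 500-530 nm channel) was read by laser-scanning cytometry and normalized to 20 uM Triacsin C.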
# [16] = Tertiary RLuc qRT-PCR qHTS assay for Zika virus inhibitors (AID 1347169); also: nearly all actives have a fitted effect of over 55% in size; also: potency is read from the fitted curve at half-maximal effect; as to activity change, negative = inhibition: top concentration of the series differs between compounds
# Procedure, shortened: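 Vero cells (1,000 per well) plated overnight at 37 degrees C, treated with compound in DMSO, then infected with recombinant ZIKV-RLuc (Cambodian) at MOI 1-2 for 48-72 hrs. Live-cell Renilla luciferase substrate added; luminescence read after 1-1.5 hrs.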
structure (smiles),measurement,setting,value
CS/C=C/C(N)=O,Potency,[1],inactive
same,Potency,[2],inactive
same,Potency,[3],inactive
same,Potency,[4],inactive
same,Potency,[5],inactive
same,Potency,[6],inactive
CC[C@@H](C(=O)[C@H](C)[C@@H](O)[C@H](C)CCc1ccc(C)c(O)c1C(=O)O)C1O[C@@](CC)(C2CC[C@](O)(CC)[C@H](C)O2)C[C@@H]1C (stereo partly drawn),Potency,[7],31.6 µM (active)
same,Potency,[8],inactive
CCCCCCCC(=O)N[C@@H](CC(C)C)C(=O)N[C@H](C=O)CCC(=O)O (Octanoyl-Leu-Glu-aldehyde),Potency,[9],inactive
same,Potency,[1],inactive
same,Potency,[2],inactive
same,Potency,[4],inactive
same,Potency,[5],inactive
same,Potency,[10],inactive
same,Potency,[6],inactive
CCCCCC[C@H](CCCCC[C@@H](O)C(N)=O)OC(=O)[C@@H]1CC=CN1C(=O)c1ccccc1O,Potency,[11],inactive
same,Potency,[4],inactive
same,Potency,[5],inactive
same,Potency,[6],inactive
CCCCCCC[C@@H](C/C=C/CCC(=O)NCCc1c[nH]c2ccccc12)OC,Potency,[1],inactive
same,Potency,[4],inactive
same,Potency,[5],34.3 µM (active)
same,Potency,[10],23.4 µM (active)
same,Potency,[6],inactive
CC(=O)O[C@H]1CC[C@@]2(C)C(CC[C@]3(C)C2CC=C2C4CC(C)(C)CC[C@]4(C)CC[C@]23C)C1(C)C (stereo partly drawn),Potency,[11],inactive
same,Potency,[1],inactive
same,Potency,[3],inactive
same,Potency,[4],inactive
same,Potency,[5],inactive
same,Potency,[10],inactive
same,Potency,[6],inactive
CC[C@@H]1O[C@]2(C=C[C@@H]1C)C[C@H]1C[C@H](CC=C(C)[C@@H](O[C@@H]3C[C@H](OC)[C@H](O[C@@H]4C[C@H](OC)[C@H](O)[C@H](C)O4)[C@H](C)O3)[C@@H](C)C=CC=C3CO[C@@H]4[C@@H](O)C(C)=C[C@@H](C(=O)O1)[C@]34O)O2,Potency,[12],> 20.6 µM (inactive)
same,Potency,[13],> 20.6 µM (inactive)
same,Potency,[14],inactive
same,"activity change, negative = inhibition",[15]; at 25.7 µM (top of the series),-16.6% (inactive)
same,max response,[15]; measured here: cell count channel max response,-4.3%
same,max response,[15]; measured here: lipid channel max response,-18.8%
same,Potency,[16],9.97 µM (active)
C=C1/C=C\C(CCC)=C\c2csc(n2)C(C)NC(=O)C[C@@]2(CC(=O)O)CCC(=C)[C@H](C1)S2 (stereo partly drawn),Potency,[9],inactive
same,Potency,[11],inactive
same,Potency,[1],inactive
same,Potency,[2],inactive
same,Potency,[5],inactive
same,Potency,[10],inactive
COc1ccc2cc(NC(=O)C3=NO[C@H]4[C@H](O)C=C[C@@H](Cl)[C@@]4(O)C3)c(=O)oc2c1OC,Potency,[9],inactive
same,Potency,[1],11.8 µM (active)
same,Potency,[3],inactive
same,Potency,[5],15.3 µM (active)
same,Potency,[10],inactive
same,Potency,[6],inactive
CC(=O)[C@@H]1[C@@H](O)C[C@H]2[C@]3(C)CC[C@H]4C(C)(C)CCC[C@]4(CO)[C@H]3C[C@H]3OC(=O)[C@@H]1[C@@]32C,Potency,[9],inactive
same,Potency,[1],inactive
same,Potency,[2],inactive
same,Potency,[4],inactive
same,Potency,[5],38.4 µM (active)
C/C1=C/[C@@H](C)[C@H](O)C/C=C/CC/C=C/C(=O)O[C@@H]1[C@H](C)C(=O)/C=C/CC1CC(=O)NC(=O)C1,Potency,[11],inactive
same,Potency,[1],14.8 µM (active)
same,Potency,[4],2.34 µM (active)
same,Potency,[5],4.31 µM (active)
same,Potency,[10],inactive
same,Potency,[6],24.1 µM (active)
COc1ccc([C@@H]2c3cc(OC)c(OC)cc3C(=O)C(C)C2C)cc1OC (stereo partly drawn),Potency,[11],inactive
same,Potency,[1],inactive
same,Potency,[2],inactive
same,Potency,[5],38.4 µM (active)
same,Potency,[10],inactive
same,Potency,[6],inactive
C[C@@H]1O[C@@H](O[C@@H]2[C@@H](O)[C@H](O[C@@H]3[C@@H](O)[C@@H](O)C(O[C@H]4[C@H](OC(=O)[C@]56CCC(C)(C)C[C@H]5C5=CCC7[C@@]8(C)C[C@H](O)[C@H](O[C@@H]9C[C@H](CO)[C@@H](O)[C@H](O)[C@H]9O)[C@@](C)(CO)C8[C@H](O)C[C@@]7(C)[C@]5(C)CC6)OC[C@H](O)[C@@H]4O)O[C@H]3C)OC[C@H]2O)[C@H](O)[C@H](O)[C@H]1O (stereo partly drawn),Potency,[9],inactive
same,Potency,[11],inactive
same,Potency,[2],inactive
same,Potency,[4],inactive
same,Potency,[5],inactive
same,Potency,[10],inactive
same,Potency,[6],inactive
Oc1ccc([C@H]2Oc3ccc(/C=C/c4cc(O)cc(O)c4)cc3C2c2cc(O)cc(O)c2)cc1 (stereo partly drawn),Potency,[9],inactive
same,Potency,[1],inactive
same,Potency,[3],0.003 µM (active)
same,Potency,[4],inactive
O=C(COc1ccccc1C(=O)OCC(=O)Nc1cccc2ccccc12)Nc1ccc(Br)cc1,Potency,[7],inactive
same,Potency,[16],inactive
C=CC(C)(C)C(=O)[C@@H](C)[C@@H]1CC[C@](C)(C=C)O1,Potency,[9],inactive
same,Potency,[11],inactive
same,Potency,[1],inactive
same,Potency,[2],inactive
same,Potency,[3],inactive
same,Potency,[4],inactive
same,Potency,[5],inactive
O=C1C[C@@H](c2ccc(O)c(-c3c(O)cc(O)c4c3O[C@H](c3ccc(O)cc3)CC4=O)c2)Oc2cc(O)cc(O)c21,Potency,[9],inactive
same,Potency,[11],inactive
same,Potency,[1],inactive
same,Potency,[5],inactive
same,Potency,[10],inactive
same,Potency,[6],inactive
O=c1cc(-c2ccc(O)c(O[C@@H]3O[C@H](CO)[C@@H](O)[C@H](O)[C@H]3O)c2)oc2cc(O[C@@H]3O[C@H](CO)[C@@H](O)[C@H](O)[C@H]3O)cc(O)c12,Potency,[2],inactive
same,Potency,[3],0.0047 µM (active)
same,Potency,[4],inactive
same,Potency,[5],inactive
CC1=CC2=C[C@H](C)C[C@@]23OC(=C(C)C3=O)CC(C)(C)/C=C/C1=O,Potency,[11],inactive
same,Potency,[1],0.833 µM (active)
same,Potency,[2],5.29 µM (active)
same,Potency,[3],2.36 µM (active)
same,Potency,[4],0.0741 µM (active)
same,Potency,[5],inactive
